Measured values from PubChem BioAssay (NCI).
The panel holds about 79,000 compounds, 15% with a hit somewhere; the sample as a whole holds those more often. Active and inactive are the calls of the source. No stated cut-off is given here; in the data, active means growth inhibition above about 70%; inactive means the rest.

Key:
[1] = NCI Yeast Anticancer Drug Screen. Data for the wt2 strain (AID 169);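 further: 0% = growth of vehicle-treated yeast cultures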; conditions: S. cerevisiae wt2 strain growth inhibition, stronger effect = higher value
Outline: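 Values express reduction in yeast growth under compound treatment, referenced to vehicle-treated cells.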

[2] = NCI Yeast Anticancer Drug Screen. Data for the mlh1 strain (AID 171);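 further: 0% = growth of vehicle-treated control cultures of the same strain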; conditions: S. cerevisiae mlh1 strain growth inhibition, stronger effect = higher value
Outline: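 Steps: expose the defined-mutant yeast strain to compound; expose a parallel culture to vehicle; measure growth; express compound effect as inhibition relative to the vehicle culture.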

[3] = NCI Yeast Anticancer Drug Screen. Data for the sgs1 strain (AID 173);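 further: 0% = growth of vehicle-only control cultures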; conditions: S. cerevisiae sgs1 mutant, stronger effect = higher value
Outline: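 Treat defined-mutant yeast with compound; measure growth; calculate inhibition relative to vehicle-treated cells.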

[4] = NCI Yeast Anticancer Drug Screen. Data for the mlh1 rad18 strain (AID 175); conditions: S. cerevisiae mlh1 rad18 strain growth inhibition, stronger effect = higher value
Outline: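 Test agents were incubated with a yeast strain of defined genotype (DNA damage repair defect). Inhibition of growth was derived by comparison with vehicle-exposed cultures.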

[5] = NCI Yeast Anticancer Drug Screen. Data for the rad18 strain (AID 177); conditions: S. cerevisiae rad18 mutant growth inhibition, stronger effect = higher value
Outline: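 A genetically defined yeast mutant impaired in DNA damage repair was treated with test compounds, then its growth was measured against cultures receiving vehicle alone.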

[6] = NCI Yeast Anticancer Drug Screen. Data for the rad52 strain (AID 147);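 further: 0% = growth of vehicle-treated control cultures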; conditions: S. cerevisiae rad52 mutant growth inhibition, stronger effect = higher value
Outline: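 Screen used a yeast mutant impaired in DNA repair. After compound exposure, growth was measured. Values reflect inhibition compared with vehicle-treated cells.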

[7] = NCI Yeast Anticancer Drug Screen. Data for the wt1 strain (AID 149);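 further: 0% = growth of vehicle-treated wt1 cultures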; conditions: S. cerevisiae wt1 strain (SPY 50644) growth inhibition, stronger effect = higher value
Outline: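 Vehicle-normalised growth inhibition; strain wt1; compound exposure.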

[8] = NCI Yeast Anticancer Drug Screen. Data for the rad50EPP+ strain (AID 151);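 further: 0% = growth of vehicle-treated control cultures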; conditions: S. cerevisiae rad50 mutant strain, stronger effect = higher value
Outline: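 Exposing the rad50EPP+ strain to each compound, growth was compared with vehicle-only cultures to give inhibition.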

[9] = NCI Yeast Anticancer Drug Screen. Data for the mgt1 strain (AID 153); conditions: S. cerevisiae mgt1 mutant growth inhibition, stronger effect = higher value
Outline: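 Genetically defined yeast (mgt1) treated with compound; inhibition of growth expressed against vehicle-treated controls.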

[10] = NCI Yeast Anticancer Drug Screen. Data for the rad50 strain (AID 155);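 further: 0% = growth of vehicle-only cultures of the same strain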; conditions: S. cerevisiae rad50 strain growth inhibition, stronger effect = higher value
Outline: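 A DNA repair-deficient yeast mutant serves as the test organism; compound-induced growth inhibition is calculated against vehicle-treated cells.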

[11] = NCI Yeast Anticancer Drug Screen. Data for the mec2-1 strain (AID 157); conditions: S. cerevisiae mec2-1 strain, stronger effect = higher value
Outline: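 Readout is yeast growth inhibition, normalised to vehicle-treated controls, in the mec2-1 strain exposed to compound.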

[12] = NCI Yeast Anticancer Drug Screen. Data for the rad14 strain (AID 159);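 further: 0% = growth of vehicle-treated control cultures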; conditions: S. cerevisiae rad14 strain growth inhibition, stronger effect = higher value
Outline: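 Vehicle-treated cultures served as the baseline for growth inhibition of a DNA repair-mutant yeast strain exposed to each compound.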

[13] = NCI Yeast Anticancer Drug Screen. Data for the sgs1 mgt1 strain (AID 161);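 further: 0% = growth of cultures given vehicle only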; conditions: S. cerevisiae sgs1 mgt1 strain, stronger effect = higher value
Outline: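 Yeast cells carrying a defined DNA-repair defect were exposed to test compounds. Growth inhibition was measured relative to vehicle-treated controls.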

[14] = NCI Yeast Anticancer Drug Screen. Data for the CLN2oe strain (AID 163);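 further: 0% = growth of vehicle-only control cultures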; conditions: S. cerevisiae CLN2oe strain, stronger effect = higher value
Outline: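 Values reflect how much compound exposure reduced yeast growth, referenced to vehicle-exposed cells. Assay organism is a strain with a defined genetic change affecting cell-cycle control.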

[15] = NCI Yeast Anticancer Drug Screen. Data for the cln2 rad14 strain (AID 165);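 further: 0% = growth equal to vehicle treated cultures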; conditions: S. cerevisiae cln2 rad14 strain, stronger effect = higher value
Outline: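 Relative to vehicle controls, growth inhibition of compound-treated cln2 rad14 yeast was recorded.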

[16] = NCI Yeast Anticancer Drug Screen. Data for the bub3 strain (AID 167); conditions: S. cerevisiae bub3 mutant strain, stronger effect = higher value
Outline: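 Inhibition values come from growth of compound-treated mutant yeast normalised to vehicle-treated controls.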

[17] = at 5.0 µM (retest, dose inferred, filed as 0.5)
[18] = at 50.0 µM (retest, dose inferred, filed as 5.0)

Measured: growth inhibition

COc1cc([N+](=O)[O-])c2ncccc2c1Br
inactive: [1]; at 1.2 µM -12% | [1]; at 3.7 µM 0% | [1]; at 11.0 µM 5% | [1]; at 33.0 µM 4% | [1]; at 100.0 µM 9% | [2]; at 1.2 µM -10% | [2]; at 3.7 µM -5% | [2]; at 11.0 µM -3% | [2]; at 33.0 µM -3% | [2]; at 100.0 µM -4% | [3]; at 1.2 µM 41% | [3]; at 3.7 µM 32% | [3]; at 11.0 µM 42% | [3]; at 33.0 µM 42% | [3]; at 100.0 µM 38% | [4]; [17] 53% | [4]; at 50.0 µM 29.3%
active: [4]; [18] 77% | [5]; at 1.2 µM 91% | [5]; at 3.7 µM 93% | [5]; at 11.0 µM 93% | [5]; at 33.0 µM 93% | [5]; at 100.0 µM 91%

CCC[CH2][Ge]([CH2]CCC)([CH2]CCC)[O]C(=O)C(O)c1ccccc1 (stereo unspecified)
active: [6]; at 33.0 µM 88% | [6]; at 100.0 µM 98% | [7]; at 100.0 µM 99% | [9]; at 33.0 µM 93% | [9]; at 100.0 µM 99% | [10]; [17] 95% | [10]; at 33.0 µM 90% | [10]; [18] 95% | [10]; at 50.0 µM 90.2% | [10]; at 100.0 µM 97% | [11]; at 50.0 µM 90.5% | [11]; at 100.0 µM 99% | [12]; at 100.0 µM 99% | [13]; [17] 97% | [13]; [18] 97% | [13]; at 50.0 µM 89.5% | [14]; at 33.0 µM 83% | [14]; at 100.0 µM 99% | [15]; at 50.0 µM 91.2% | [16]; at 33.0 µM 88% | [16]; at 50.0 µM 88.3% | [16]; at 100.0 µM 99% | [1]; at 33.0 µM 81% | [1]; at 100.0 µM 99% | [2]; at 33.0 µM 88% | [2]; at 100.0 µM 99% | [3]; at 33.0 µM 91% | [3]; at 100.0 µM 99% | [4]; [17] 84% | [4]; [18] 84% | [4]; at 50.0 µM 89.7% | [5]; at 33.0 µM 89% | [5]; at 100.0 µM 99%
inactive: [6]; at 1.2 µM 1% | [6]; at 3.7 µM 11% | [6]; at 11.0 µM 45% | [7]; at 1.2 µM -4% | [7]; at 3.7 µM -5% | [7]; at 11.0 µM 11% | [7]; at 33.0 µM 60% | [8]; at 1.2 µM -2% | [8]; at 3.7 µM 3% | [8]; at 11.0 µM 8% | [8]; at 33.0 µM 21% | [8]; at 100.0 µM 49% | [9]; at 1.2 µM -1% | [9]; at 3.7 µM -1% | [9]; at 11.0 µM 10% | [10]; at 1.2 µM 3% | [10]; at 3.7 µM 9% | [10]; at 11.0 µM 36% | [11]; at 1.2 µM -1% | [11]; at 3.7 µM 2% | [11]; [17] 50% | [11]; at 11.0 µM 17% | [11]; at 33.0 µM 69% | [11]; [18] 50% | [12]; at 1.2 µM -3% | [12]; at 3.7 µM -7% | [12]; at 11.0 µM -1% | [12]; at 33.0 µM 68% | [14]; at 1.2 µM -3% | [14]; at 3.7 µM 5% | [14]; at 11.0 µM 17% | [15]; [17] 12% | [15]; [18] 12% | [16]; at 1.2 µM -2% | [16]; at 3.7 µM -4% | [16]; [17] 27% | [16]; at 11.0 µM 24% | [16]; [18] 27% | [1]; at 1.2 µM -2% | [1]; at 3.7 µM -2% | [1]; at 11.0 µM 16% | [2]; at 1.2 µM -1% | [2]; at 3.7 µM -2% | [2]; at 11.0 µM 14% | [3]; at 1.2 µM -1% | [3]; at 3.7 µM -1% | [3]; at 11.0 µM 28% | [5]; at 1.2 µM 10% | [5]; at 3.7 µM 7% | [5]; at 11.0 µM 55%
